According to PubChem BioAssay (EPA / NIEHS):
Records with an inconclusive call do not appear. Active and inactive are the calls of the source. The calls were made as follows, unless noted: active = hit-call score of the fitted dose curve at least 0.9, where 1 is the maximum; inconclusive = response in the unintended direction; inactive = score below 0.9.

Tests used:
[1] = molecular target: human Beta-secretase (BACE), BACE1 (gene 23621) (UniProt P56817); test: NVS_ENZ_hBACE: NovaScreen (NVS) Enzymatic Assay for human Beta-secretase (BACE) (AID 2283140);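 also: hits are inhibitors that reduce fluorescent substrate signal versus DMSO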
human Beta-secretase (BACE), BACE1 (gene 23621), sequence (P56817 whole entry, looked up): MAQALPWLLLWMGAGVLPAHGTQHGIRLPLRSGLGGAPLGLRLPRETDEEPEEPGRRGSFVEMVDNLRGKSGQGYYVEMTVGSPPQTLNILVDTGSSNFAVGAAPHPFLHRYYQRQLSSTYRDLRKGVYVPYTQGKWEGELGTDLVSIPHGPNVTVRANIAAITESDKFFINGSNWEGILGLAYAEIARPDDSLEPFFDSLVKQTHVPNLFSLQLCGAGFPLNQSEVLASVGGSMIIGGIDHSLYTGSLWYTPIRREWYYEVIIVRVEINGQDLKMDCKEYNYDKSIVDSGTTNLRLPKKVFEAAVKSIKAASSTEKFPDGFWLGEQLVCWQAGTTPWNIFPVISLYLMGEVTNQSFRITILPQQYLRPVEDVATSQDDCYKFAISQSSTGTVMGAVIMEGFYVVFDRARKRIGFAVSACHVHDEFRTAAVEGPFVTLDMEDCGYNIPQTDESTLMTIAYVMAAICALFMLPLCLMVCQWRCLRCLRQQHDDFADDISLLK
Outline: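 Compounds were first tested in duplicate at 25 uM, then actives in concentration series, against recombinant BACE1 from SF9 cells. Enzyme activity was measured by fluorescence intensity 1 hour after dosing, with DMSO as negative control.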

[2] = molecular target: human Vascular Endothelial Growth Factor Receptor 1 (VEGFR1), FLT1 (gene 2321) (UniProt P17948); test: NVS_ENZ_hVEGFR1: NovaScreen (NVS) Enzymatic Assay for human Vascular Endothelial Growth Factor Receptor 1 (VEGFR1) (AID 2283226)
human Vascular Endothelial Growth Factor Receptor 1 (VEGFR1), FLT1 (gene 2321), sequence (P17948 whole entry, looked up): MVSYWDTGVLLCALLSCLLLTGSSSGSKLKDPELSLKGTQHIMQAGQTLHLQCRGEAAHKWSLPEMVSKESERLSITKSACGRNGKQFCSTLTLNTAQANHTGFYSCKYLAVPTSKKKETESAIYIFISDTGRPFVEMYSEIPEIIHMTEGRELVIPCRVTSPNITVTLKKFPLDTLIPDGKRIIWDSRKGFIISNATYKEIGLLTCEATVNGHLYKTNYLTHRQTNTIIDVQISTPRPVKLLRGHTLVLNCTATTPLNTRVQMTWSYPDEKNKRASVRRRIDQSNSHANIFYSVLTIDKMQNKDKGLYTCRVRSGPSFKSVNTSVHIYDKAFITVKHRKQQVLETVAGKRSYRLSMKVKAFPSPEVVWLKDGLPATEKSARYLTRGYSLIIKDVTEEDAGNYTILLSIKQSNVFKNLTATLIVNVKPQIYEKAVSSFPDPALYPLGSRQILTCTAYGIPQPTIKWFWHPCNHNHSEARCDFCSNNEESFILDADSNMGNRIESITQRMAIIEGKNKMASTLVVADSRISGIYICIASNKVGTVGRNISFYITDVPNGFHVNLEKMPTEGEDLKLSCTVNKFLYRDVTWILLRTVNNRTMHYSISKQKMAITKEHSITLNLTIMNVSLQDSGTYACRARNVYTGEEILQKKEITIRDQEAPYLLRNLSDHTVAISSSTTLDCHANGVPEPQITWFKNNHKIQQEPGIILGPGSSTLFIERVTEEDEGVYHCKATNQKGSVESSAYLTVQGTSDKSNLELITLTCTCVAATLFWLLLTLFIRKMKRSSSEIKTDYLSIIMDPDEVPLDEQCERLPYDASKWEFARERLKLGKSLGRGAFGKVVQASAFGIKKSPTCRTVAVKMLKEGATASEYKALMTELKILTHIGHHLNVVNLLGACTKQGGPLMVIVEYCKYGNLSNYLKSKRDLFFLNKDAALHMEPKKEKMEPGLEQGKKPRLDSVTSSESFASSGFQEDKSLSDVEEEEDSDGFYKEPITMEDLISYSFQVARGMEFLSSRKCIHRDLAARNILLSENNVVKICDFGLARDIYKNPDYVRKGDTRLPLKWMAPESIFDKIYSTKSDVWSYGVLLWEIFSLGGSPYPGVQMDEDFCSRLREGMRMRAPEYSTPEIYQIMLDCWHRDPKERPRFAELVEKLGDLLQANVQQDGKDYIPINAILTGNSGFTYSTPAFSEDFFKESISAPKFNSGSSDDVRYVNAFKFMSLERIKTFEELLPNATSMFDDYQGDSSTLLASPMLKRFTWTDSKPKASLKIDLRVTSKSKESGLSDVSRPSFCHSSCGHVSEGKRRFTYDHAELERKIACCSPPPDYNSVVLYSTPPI
Outline: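 Cell-free assay of recombinant human VEGFR1 kinase with substrate, measured 1 h after dosing; fluorescence with electrophoretic mobility-shift separation of substrate and product, referenced to DMSO; primary screen at 25 uM in duplicate, actives then run in concentration series.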

[3] = molecular target: Glucocorticoid receptor (Homo sapiens) (UniProt P04150); test: NVS_NR_hGR: NovaScreen (NVS) Nuclear Receptor Binding Assay for human Glucocorticoid Receptor (GR) (AID 2283363);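 as to AC50: activity is loss of specific radioligand binding signal relative to DMSO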
Glucocorticoid receptor (Homo sapiens), sequence (P04150 whole entry, looked up): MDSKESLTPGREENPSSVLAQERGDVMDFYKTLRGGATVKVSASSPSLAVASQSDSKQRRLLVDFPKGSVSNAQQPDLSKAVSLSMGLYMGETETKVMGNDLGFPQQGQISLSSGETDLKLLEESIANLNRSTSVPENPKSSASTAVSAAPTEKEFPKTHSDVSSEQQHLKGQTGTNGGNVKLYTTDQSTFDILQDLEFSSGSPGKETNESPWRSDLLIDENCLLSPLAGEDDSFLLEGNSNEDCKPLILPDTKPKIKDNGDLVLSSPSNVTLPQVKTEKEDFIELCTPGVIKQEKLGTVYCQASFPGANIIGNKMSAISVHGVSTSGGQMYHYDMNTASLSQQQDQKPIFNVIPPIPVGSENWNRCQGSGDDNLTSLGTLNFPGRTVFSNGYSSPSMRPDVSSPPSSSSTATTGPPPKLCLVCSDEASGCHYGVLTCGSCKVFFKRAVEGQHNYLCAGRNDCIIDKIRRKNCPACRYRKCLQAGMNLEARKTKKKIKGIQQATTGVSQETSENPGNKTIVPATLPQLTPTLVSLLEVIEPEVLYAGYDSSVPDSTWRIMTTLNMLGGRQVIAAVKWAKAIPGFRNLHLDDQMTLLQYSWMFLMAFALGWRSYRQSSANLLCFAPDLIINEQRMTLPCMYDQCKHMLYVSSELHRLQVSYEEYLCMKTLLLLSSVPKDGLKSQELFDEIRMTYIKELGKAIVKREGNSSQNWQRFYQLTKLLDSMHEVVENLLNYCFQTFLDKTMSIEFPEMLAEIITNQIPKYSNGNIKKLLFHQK
Outline: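 Cell-free radioligand binding with extracted receptor protein, read by filter-based scintillation counting 16 hours after dosing. Loss of specific signal versus DMSO baseline was scored. Primary screen ran in duplicate at 25 uM; actives were followed up in concentration series.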

[4] = STM_H9_NormalizedViability: Cytotoxicity Assessment at 120 hours in the Stemina devTOX quickPredict H9 human embryonic stem cell (hESC)-based Assay (AID 2283784)
Outline: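 Pluripotent H9 cells dosed, fresh medium plus compound q24h → cell layer read by CellTiter-Fluor → RFU blank-corrected, normalized to DMSO 0.1% mean. Loss-of-signal fit, DMSO as baseline.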

[5] = IUF_NPC2-5_viability_120hr: Viability Assessment at 120 hours in the Leibniz Research Institute for Environmental Medicine (IUF) Neural Progenitor Cell Migration and Differentiation Assay (NPC2-5) (AID 2284312; active = hit-call score of the fitted dose curve at least 0.9, where 1 is the maximum; inactive = score below 0.9)
Outline: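 Human fetal (GW 16-19) neural progenitor spheres of 0.3 mm were plated on poly-D-lysine/laminin in N2 differentiation medium and exposed from day 0 for 120 h, with half-medium refresh at day 3. Viability was read as alamar blue resazurin-to-resorufin fluorescence against DMSO.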

[6] = IUF_NPC1_cytotoxicity_72hr: Cytotoxicity Assessment at 72 hours in the Leibniz Research Institute for Environmental Medicine (IUF) Neural Progenitor Cell Proliferation Assay (NPC1) (AID 2284332);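 also: rising LDH signal means more cytotoxicity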
Outline: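 Spheres of primary human neural progenitors are plated one per well on day 0 in growth-factor medium and dosed at once. After three days at 37C, supernatant LDH is measured fluorimetrically via resazurin reduction.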

SERPINA7 (gene 6906) = test: CCTE_GLTED_hTBG: CCTE's human Thyroxine-binding Globulin (TBG) Inhibition Assay, Great Lakes Toxicology and Ecology Division (GLTED) Lab (AID 2284343);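 also: active chemicals lower fluorescence versus DMSO baseline by displacing probe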
Outline: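 hTBG + test chem, 2 h; ANSA probe displacement; fluorescence readout ex380/em475; DMSO = neg ctrl/baseline; cell-free.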

[7] = system: rat Monoamine Oxidase, MAO-A, Central (MAOAC), gene 29253; test: NVS_ENZ_rMAOAC: NovaScreen (NVS) Enzymatic Assay for rat Monoamine Oxidase, MAO-A, Central (MAOAC) (AID 2283243);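 also: potency refers to inhibition seen as signal drop below DMSO baseline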
Outline: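 Steps: rat brain protein extract dosed with test chemical (25 uM, duplicate, primary); incubated 1.5 h; radiolabelled product separated from substrate and counted. Signal loss versus DMSO scored as inhibition.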

[8] = CEETOX_H295R_ANDR: CeeTox H295R High-throughput Steroidogenesis Assay for Androstenedione (ANDR) (AID 2283436; active = hit-call score of the fitted dose curve at least 0.9, where 1 is the maximum; inactive = score below 0.9); settings: actives raise or lower the signal
Outline: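 H295R human adrenal cells (passages ≤10) were exposed to test chemicals for 48 h; androstenedione in medium was MTBE-extracted and quantified by HPLC-MS/MS against a 7-point standard curve. Bidirectional fitting used DMSO as baseline.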

[9] = CEETOX_H295R_ESTRADIOL: CeeTox H295R High-throughput Steroidogenesis Assay for Estradiol (AID 2283440; active = hit-call score of the fitted dose curve at least 0.9, where 1 is the maximum; inactive = score below 0.9;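 also: estradiol secreted into medium quantified by LC-MS/MS after dansyl derivatisation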); settings: actives raise or lower the signal
Outline: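 H295R cells pre-stimulated 48 h with 10 uM forskolin, then exposed 48 h to chemical in 0.1% DMSO. Medium estradiol quantified by MTBE extraction, dansyl derivatisation and HPLC-MS/MS; bidirectional fit versus DMSO; MTT viability required >/=70%.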

[10] = CEETOX_H295R_ESTRONE: CeeTox H295R High-throughput Steroidogenesis Assay for Estrone (AID 2283441; active = hit-call score of the fitted dose curve at least 0.9, where 1 is the maximum; inactive = score below 0.9;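 also: estrone secreted into medium measured by LC-MS/MS after dansyl derivatization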); settings: actives raise or lower the signal
Outline: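 H295R cells prestimulated 48 h with 10 uM forskolin, then exposed 48 h to chemicals in 0.1% DMSO final; estrone in medium extracted with MTBE, dansyl-derivatized, quantified by HPLC-MS/MS; bidirectional fitting versus DMSO, viability by MTT.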

[11] = CEETOX_H295R_TESTO: CeeTox H295R High-throughput Steroidogenesis Assay for Testosterone (TESTO) (AID 2283457; active = hit-call score of the fitted dose curve at least 0.9, where 1 is the maximum; inactive = score below 0.9;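 as to AC50: cells exposed to chemicals for 48 h before medium collection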); settings: actives raise or lower the signal
Outline: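 H295R adrenal cells, passage ≤10, exposed to chemicals for 48 h. Testosterone in medium measured by MTBE extraction and HPLC-MS/MS against a 7-point standard curve. Bidirectional fit versus DMSO; MTT viability checked in the same wells.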

PGR (gene 5241) [12] = molecular target: PGR (gene 5241) (UniProt P06401); test: TOX21_PR_BLA_Followup_Antagonist_ratio: Tox21 HEK293 Progesterone Receptor (PR) Antagonism Beta-lactamase Follow-Up Assay, Ratio (AID 2283934)
PGR (gene 5241), sequence (P06401 whole entry, looked up): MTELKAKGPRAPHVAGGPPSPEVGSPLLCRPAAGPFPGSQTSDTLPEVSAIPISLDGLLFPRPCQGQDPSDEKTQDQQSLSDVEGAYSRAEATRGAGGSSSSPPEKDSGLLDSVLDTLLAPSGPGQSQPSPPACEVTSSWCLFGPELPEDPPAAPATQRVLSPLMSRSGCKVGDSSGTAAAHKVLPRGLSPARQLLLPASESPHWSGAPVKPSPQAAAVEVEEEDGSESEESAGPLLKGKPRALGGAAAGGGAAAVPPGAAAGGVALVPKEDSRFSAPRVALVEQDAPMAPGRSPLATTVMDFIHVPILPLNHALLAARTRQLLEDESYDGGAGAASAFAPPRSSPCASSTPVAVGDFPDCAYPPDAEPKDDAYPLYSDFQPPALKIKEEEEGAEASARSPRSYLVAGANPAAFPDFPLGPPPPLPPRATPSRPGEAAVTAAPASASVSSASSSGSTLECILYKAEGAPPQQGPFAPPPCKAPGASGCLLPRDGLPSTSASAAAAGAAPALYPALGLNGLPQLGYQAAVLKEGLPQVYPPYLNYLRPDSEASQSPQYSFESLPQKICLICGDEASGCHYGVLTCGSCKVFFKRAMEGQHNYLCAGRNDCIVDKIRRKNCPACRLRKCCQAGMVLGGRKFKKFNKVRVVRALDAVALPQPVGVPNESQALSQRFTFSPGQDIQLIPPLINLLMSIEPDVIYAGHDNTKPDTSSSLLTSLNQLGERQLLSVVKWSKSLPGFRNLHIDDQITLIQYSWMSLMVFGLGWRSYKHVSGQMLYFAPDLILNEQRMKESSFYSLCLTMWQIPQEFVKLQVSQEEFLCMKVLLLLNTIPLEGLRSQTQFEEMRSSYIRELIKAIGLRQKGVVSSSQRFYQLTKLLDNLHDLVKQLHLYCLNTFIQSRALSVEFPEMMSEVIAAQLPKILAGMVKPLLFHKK
Outline: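 HEK293T PR-UAS-bla, 2% CS-FBS; 6 hr plating, then cpd + R5020 (1 nM final), 16 hr 37C/5% CO2. B/G FRET substrate 2 h RT. Ratio ch2/ch1 vs DMSO; CellTiter-Glo viability multiplexed, autofluorescence checked.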

[13] = TOX21_PR_BLA_Followup_Agonist_viability: Viability Assessment in the Tox21 HEK293 Progesterone Receptor (PR) Agonism Beta-lactamase Follow-Up Assay (AID 2283935);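 also: cells exposed to compound for 16 hr at 37 °C; signal loss means lower viability so actives are cytotoxic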
Outline: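 HEK293T PR-UAS-bla, 3,000 cells/well, 2% CS-FBS; 6 hr pre-incubation; cpd in DMSO, 16 hr 37C; LiveBLAzer 2 hr RT, then CellTiter-Glo 30 min RT, luminescence. Decrease = lost viability.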

[14] = TOX21_PR_BLA_Followup_Antagonist_viability: Viability Assessment in the Tox21 HEK293 Progesterone Receptor (PR) Antagonism Beta-lactamase Follow-Up Assay (AID 2283936);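 also: hits lower the luminescence signal meaning cytotoxicity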
Outline: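 PR-UAS-bla HEK293T cells (3,000/well, 2% charcoal-stripped FBS) given compound plus R5020 agonist, 16 h at 37C. CellTiter-Glo added after bla read, 30 min at room temperature; luminescence loss indicates cytotoxicity.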

PGR (gene 5241) [15] = molecular target: PGR (gene 5241) (UniProt P06401); test: TOX21_PR_LUC_Followup_Antagonist: Tox21 HEK293 Progesterone Receptor (PR) Antagonism Luciferase Follow-Up Assay (AID 2283938);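 also: curve fitted upward as signal gain over DMSO baseline despite antagonist label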
Outline: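 HEK293-PR-A-luc cells, 3,000/well, preincubated 5 h at 37C before compound addition in DMSO; 16 h compound exposure at 37C. ONE-Glo luciferase luminescence read after 30 min at room temperature, fitted relative to DMSO baseline.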

[16] = TOX21_PR_LUC_Followup_Antagonist_viability: Viability Assessment in the Tox21 HEK293 Progesterone Receptor (PR) Antagonism Luciferase Follow-Up Assay (AID 2283940)
Outline: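 Multiplexed viability counter-screen: after 5 days in charcoal-stripped-FBS medium, HEK293-PR-A-luc cells are plated, pinned with DMSO-dissolved compounds for 16 h at 37C, and ATP content is quantified luminescently via CellTiter-Glo.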

[17] = TOX21_PR_LUC_Followup_Agonist_viability: Viability Assessment in the Tox21 HEK293 Progesterone Receptor (PR) Agonism Luciferase Follow-Up Assay (AID 2283941);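 also: loss of signal means cytotoxicity so actives lower viability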
Outline: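 Cells were kept 5 days in charcoal-stripped serum medium before plating HEK293-PR-A-luc at 3,000 cells/well. After 5 h they received DMSO-dissolved compound and incubated 16 h at 37C. Viability was taken from CellTiter-Glo ATP luminescence.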

[18] = CCTE_Deisenroth_5AR_NBTE_donor: CCTE's 5alpha-reductase NanoBRET Target Engagement Assay […], Deisenroth Lab (AID 2284319; active = hit-call score of the fitted dose curve at least 0.9, where 1 is the maximum; inactive = score below 0.9); settings: actives raise or lower the signal
Outline: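 Donor NanoLuc luminescence at 460-20 nm is the read-out, serving artifact detection. Transiently expressed SRD5A2-NanoLuc in HEK293T; 5 h total chemical exposure, testosterone tracer added for the final 2 h; fitting bidirectional relative to DMSO baseline.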

SRD5A2 (gene 6716) = test: CCTE_Deisenroth_5AR_NBTE_ratio: CCTE's 5alpha-reductase NanoBRET Target Engagement Assay - Ratio, Deisenroth Lab (AID 2284322; active = hit-call score of the fitted dose curve at least 0.9, where 1 is the maximum; inactive = score below 0.9); settings: actives raise or lower the signal
Outline: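 HEK293T transiently expressing SRD5A2-NanoLuc; cells exposed to chemical (8-point, 10 nM - 29.9 uM) for 5 h total, testosterone tracer added for final 2 h. NanoBRET acceptor/donor ratio (650/460 nm), bidirectional fit vs DMSO.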

O=c1c2ccccc2c(=O)c2c1cc(Cl)c1[nH]c3c([nH]c12)c(Cl)cc1c(=O)c2ccccc2c(=O)c13
AC50 [1]: 12.4 µM (active) | AC50 [2]: 0.732 µM (active) | AC50 [3]: 12.9 µM (active) | outcome [4]: inactive

Cc1ccc(OP(=O)(Oc2ccc(C)cc2)Oc2ccc(C)cc2)cc1 (tested in a mixture with another compound)
outcome [4]: inactive | outcome [5]: inactive | outcome [6]: inactive | AC50 (SERPINA7 (gene 6906)): 1.03 µM (active)

O=C1Nc2ccc(Cl)cc2C(c2ccccc2)=NC1O (stereo unspecified)
AC50 (SERPINA7 (gene 6906)): 37.3 µM (active)

BrCBr
outcome [2]: inactive

CNC(=O)Oc1cc(C)c(SC)c(C)c1
AC50 [7]: 14 µM (active) | AC50 [8]: 37.7 µM (active) | outcome [9]: inactive | outcome [10]: inactive | AC50 [11]: 36 µM (active)

CCOC(=O)COc1ccc(Cl)cc1Cl
AC50 (SERPINA7 (gene 6906)): 24.6 µM (active)

CC(C)CCCCCCCOP(=O)(Oc1ccccc1)Oc1ccccc1
outcome [5]: inactive | outcome [6]: inactive

O=CNC(N1CCN(C(NC=O)C(Cl)(Cl)Cl)CC1)C(Cl)(Cl)Cl (stereo unspecified)
AC50 [8]: 50 µM (active) | outcome [9]: inactive | outcome [10]: inactive | outcome [11]: inactive

CNC(=N[N+](=O)[O-])NCC1CCOC1 (stereo unspecified)
outcome [5]: inactive | outcome [6]: inactive

N#Cc1cc(I)c(O)c(I)c1
outcome (PGR (gene 5241) [12]): inactive | outcome [13]: inactive | outcome [14]: inactive | AC50 (PGR (gene 5241) [15]): 29.9 µM (active) | outcome [16]: inactive | outcome [17]: inactive

O=P(O)(Oc1ccccc1)Oc1ccccc1
outcome [18]: inactive | outcome (SRD5A2 (gene 6716)): inactive

CC(C)(C)C(O)C(Oc1ccc(-c2ccccc2)cc1)n1cncn1 (stereo unspecified)
outcome [3]: inactive | AC50 [8]: 0.114 µM (active) | outcome [9]: inactive | outcome [10]: inactive | outcome [11]: inactive

C[C@]12CCC(=O)C(O)=C1CC[C@@H]1[C@@H]2CC[C@]2(C)C(=O)CC[C@@H]12
AC50 (PGR (gene 5241) [12]): 11.3 µM (active) | outcome [13]: inactive | outcome [14]: inactive | outcome (PGR (gene 5241) [15]): inactive | outcome [16]: inactive | outcome [17]: inactive

Nc1ccc(-c2ccc(N)c(N)c2)cc1N
AC50 [1]: 10.2 µM (active) | AC50 [7]: 14.1 µM (active)

COC(=O)COc1ccc(Cl)cc1Cl
AC50 [7]: 13.7 µM (active)

CCCCCCCCCCCCCCCC[N+](C)(C)C
AC50 [18]: 16.3 µM (active) | outcome (SRD5A2 (gene 6716)): inactive

CC(C)c1ccc(O)cc1
outcome [18]: inactive | outcome (SRD5A2 (gene 6716)): inactive

C[C@]12CC[C@H]3[C@@H](CC[C@@]45O[C@@H]4C(O)=C(C#N)C[C@]35C)[C@@H]1CC[C@@H]2O
outcome (PGR (gene 5241) [12]): inactive | outcome [13]: inactive | outcome [14]: inactive | outcome (PGR (gene 5241) [15]): inactive | outcome [16]: inactive | outcome [17]: inactive
